Measured values published in PubChem BioAssay AID1159580 (chemical genetic matrix, 2015).
Out of some 5,500 compounds screened, about 2,000 (36%) were called active. Inconclusive results (about 18%) are left out. Rule as the data show it: active = normalized growth mostly below about 0.91 (no sharp cut-off); inconclusive = no clear call, values can overlap the other calls; inactive = mostly above about 0.92. The list shows a part of the results.

Assay: chemical genetic growth profiling, strain panel (AID 1159580);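 also: tested at 20 µM; growth read once vehicle control cultures reached saturation at 30 °C; 1 = growth at the plate median or of vehicle wells; lower values mean less growth of the strain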
Settings: growth OD

Measured: normalized growth

CC12CCCC(O)(C1)C1CC(C)(C)C1CC2 (configuration not stated)
inactive: S. cerevisiae deletion strains, locus YJR066W, strain TOR1, stronger effect = lower value 0.95 | S. cerevisiae deletion strains, locus YKL009W, strain mrt4, stronger effect = lower value 1.02 | S. cerevisiae deletion strains, locus YKL068W, stronger effect = lower value 1.01 | S. cerevisiae deletion strains, locus YKL085W, strain MDH1 (second series), stronger effect = lower value 0.998 | S. cerevisiae deletion strains, locus YKL085W, strain MDH1, stronger effect = lower value 0.998 | S. cerevisiae deletion strains, locus YKL160W, strain elf1, stronger effect = lower value 0.954 | S. cerevisiae deletion strains, locus YKR001C, strain vps1, stronger effect = lower value 1.02 | S. cerevisiae deletion strains, locus YKR026C, strain gcn3, stronger effect = lower value 0.999 | S. cerevisiae deletion strains, locus YKR091W, strain srl3, stronger effect = lower value 0.991 | S. cerevisiae deletion strains, locus YLL001W, strain dnm1, stronger effect = lower value 0.925 | S. cerevisiae deletion strains, locus YLL026W, stronger effect = lower value 0.982 | S. cerevisiae deletion strains, locus YLL041C, strain sdh2, stronger effect = lower value 0.982 | S. cerevisiae deletion strains, locus YLR027C, strain aat2, stronger effect = lower value 0.948 | S. cerevisiae deletion strains, locus YLR039C, strain RIC1, stronger effect = lower value 0.972 | S. cerevisiae deletion strains, locus YLR058C, strain SHM2, stronger effect = lower value 1.01 | S. cerevisiae deletion strains, locus YLR102C, strain apc9, stronger effect = lower value 1.01 | S. cerevisiae deletion strains, locus YLR113W, strain HOG1, stronger effect = lower value 0.939 | S. cerevisiae deletion strains, locus YLR221C, strain rsa3, stronger effect = lower value 0.983 | S. cerevisiae deletion strains, locus YLR258W, strain gsy2, stronger effect = lower value 0.961 | S. cerevisiae deletion strains, locus YLR262C, strain YPT6 (second series), stronger effect = lower value 0.878 | S. cerevisiae deletion strains, locus YLR262C, strain YPT6, stronger effect = lower value 1.01 | S. cerevisiae deletion strains, locus YLR268W, strain sec22, stronger effect = lower value 0.992 | S. cerevisiae deletion strains, locus YLR320W, strain mms22, stronger effect = lower value 0.937 | S. cerevisiae deletion strains, locus YLR342W, strain FKS1, stronger effect = lower value 0.918 | S. cerevisiae deletion strains, locus YLR357W, strain rsc2, stronger effect = lower value 0.984 | S. cerevisiae deletion strains, locus YLR370C, strain arc18, stronger effect = lower value 0.981 | S. cerevisiae deletion strains, locus YLR371W, strain rom2, stronger effect = lower value 1.01 | S. cerevisiae deletion strains, locus YLR384C, strain iki3, stronger effect = lower value 1.01 | S. cerevisiae deletion strains, locus YLR418C, strain cdc73, stronger effect = lower value 1.1 | S. cerevisiae deletion strains, locus YML016C, strain PPZ1, stronger effect = lower value 1.01 | S. cerevisiae deletion strains, locus YML032C, strain rad52, stronger effect = lower value 1.02 | S. cerevisiae deletion strains, locus YML120C, strain ndi1, stronger effect = lower value 1 | S. cerevisiae deletion strains, locus YML124C, strain tub3, stronger effect = lower value 1.01 | S. cerevisiae deletion strains, locus YMR058W, strain fet3, stronger effect = lower value 0.985 | S. cerevisiae deletion strains, locus YMR078C, strain ctf18, stronger effect = lower value 1.02 | S. cerevisiae deletion strains, locus YMR125W, strain sto1, stronger effect = lower value 0.974 | S. cerevisiae deletion strains, locus YMR129W, stronger effect = lower value 1.01 | S. cerevisiae deletion strains, locus YMR223W, strain ubp8, stronger effect = lower value 1.02 | S. cerevisiae deletion strains, locus YMR231W, strain pep5, stronger effect = lower value 0.996 | S. cerevisiae deletion strains, locus YMR263W, strain SAP30, stronger effect = lower value 1.01 | S. cerevisiae deletion strains, locus YMR307W, strain GAS1, stronger effect = lower value 0.968 | S. cerevisiae deletion strains, locus YNL067W, strain RPL9B, stronger effect = lower value 1.02 | S. cerevisiae deletion strains, locus YNL153C, strain GIM3, stronger effect = lower value 1.02 | S. cerevisiae deletion strains, locus YNL183C, strain NPR1, stronger effect = lower value 0.953 | S. cerevisiae deletion strains, locus YNL209W, strain ssb2, stronger effect = lower value 1 | S. cerevisiae deletion strains, locus YNL233W, strain BNI4, stronger effect = lower value 1.02 | S. cerevisiae deletion strains, locus YNL248C, strain rpa49, stronger effect = lower value 1.01 | S. cerevisiae deletion strains, locus YNL250W, strain rad50, stronger effect = lower value 1.04 | S. cerevisiae deletion strains, locus YNL271C, strain bni1, stronger effect = lower value 0.998 | S. cerevisiae deletion strains, locus YNL298W, strain CLA4, stronger effect = lower value 0.993 | S. cerevisiae deletion strains, locus YNL307C, strain MCK1, stronger effect = lower value 1.02 | S. cerevisiae deletion strains, locus YNL322C, strain KRE1 (second series), stronger effect = lower value 0.974 | S. cerevisiae deletion strains, locus YNL322C, strain KRE1, stronger effect = lower value 1.01 | S. cerevisiae deletion strains, locus YNR049C, strain mso1, stronger effect = lower value 1 | S. cerevisiae deletion strains, locus YNR052C, strain pop2, stronger effect = lower value 1.03 | S. cerevisiae deletion strains, locus YOL012C, strain htz1 1.39 | S. cerevisiae deletion strains, locus YOL147C, strain pex11, stronger effect = lower value 0.997 | S. cerevisiae deletion strains, locus YOR001W, strain rrp6, stronger effect = lower value 1.05 | S. cerevisiae deletion strains, locus YOR061W, strain CKA2, stronger effect = lower value 1 | S. cerevisiae deletion strains, locus YOR069W, strain VPS5, stronger effect = lower value 1.01 | S. cerevisiae deletion strains, locus YOR070C, strain gyp1, stronger effect = lower value 0.975 | S. cerevisiae deletion strains, locus YOR080W, strain dia2, stronger effect = lower value 1.01 | S. cerevisiae deletion strains, locus YOR083W, strain WHI5, stronger effect = lower value 0.956 | S. cerevisiae deletion strains, locus YOR106W, strain vam3, stronger effect = lower value 0.986 | S. cerevisiae deletion strains, locus YOR136W, strain idh2, stronger effect = lower value 1.01 | S. cerevisiae deletion strains, locus YOR144C, strain elg1, stronger effect = lower value 1 | S. cerevisiae deletion strains, locus YOR184W, strain ser1, stronger effect = lower value 0.978 | S. cerevisiae deletion strains, locus YOR231W, strain MKK1, stronger effect = lower value 0.973 | S. cerevisiae deletion strains, locus YOR265W, strain rbl2, stronger effect = lower value 0.999 | S. cerevisiae deletion strains, locus YOR290C, strain snf2, stronger effect = lower value 0.954 | S. cerevisiae deletion strains, locus YOR316C, strain cot1, stronger effect = lower value 1.01 | S. cerevisiae deletion strains, locus YPL051W, strain arl3, stronger effect = lower value 0.939 | S. cerevisiae deletion strains, locus YPL055C, strain LGE1, stronger effect = lower value 1.01 | S. cerevisiae deletion strains, locus YPL078C, strain atp4, stronger effect = lower value 0.941 | S. cerevisiae deletion strains, locus YPL106C, strain sse1, stronger effect = lower value 0.892 | S. cerevisiae deletion strains, locus YPL240C, strain hsp82, stronger effect = lower value 0.991 | S. cerevisiae deletion strains, locus YPL241C, strain CIN2, stronger effect = lower value 0.999 | S. cerevisiae deletion strains, locus YPL256C, strain CLN2, stronger effect = lower value 0.958 | S. cerevisiae deletion strains, locus YPR119W, strain clb2, stronger effect = lower value 1.02 | S. cerevisiae deletion strains, locus YPR141C, strain kar3, stronger effect = lower value 1 | S. cerevisiae deletion strains, locus YPR163C, strain tif3, stronger effect = lower value 1.02 | S. cerevisiae deletion strains, locus YPR167C, strain met16, stronger effect = lower value 1.01 | S. cerevisiae deletion strains, strain wtn01, stronger effect = lower value 1.01 | S. cerevisiae strains, strain wild type, stronger effect = lower value 1.01
active: S. cerevisiae deletion strains, locus YMR205C, strain PFK2, stronger effect = lower value 0.861 | S. cerevisiae deletion strains, locus YNL071W, strain lat1, stronger effect = lower value 0.859 | S. cerevisiae deletion strains, locus YOR270C, strain vph1, stronger effect = lower value 0.709
